Hit rate of the full screen: of about 17,000 compounds, about 35 (0.2%) were called active.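 How the source made its calls: active means compounds whose four printed spots each show fluorescence over background unusually high for their array block, chance value under 7%; inactive means the rest.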 This excerpt belongs to a sample that is enriched for actives.
Biological target: Signal transducer and activator of transcription 3 (Homo sapiens) (UniProt P40763)
Assay: STAT3 binders, primary screen, biochemical, small molecule microarray, single point, set 2 (AID 624138)
Settings: His-STAT3 binding, anti-His fluorescence

Chain of Signal transducer and activator of transcription 3 (Homo sapiens) (P40763 whole entry, looked up): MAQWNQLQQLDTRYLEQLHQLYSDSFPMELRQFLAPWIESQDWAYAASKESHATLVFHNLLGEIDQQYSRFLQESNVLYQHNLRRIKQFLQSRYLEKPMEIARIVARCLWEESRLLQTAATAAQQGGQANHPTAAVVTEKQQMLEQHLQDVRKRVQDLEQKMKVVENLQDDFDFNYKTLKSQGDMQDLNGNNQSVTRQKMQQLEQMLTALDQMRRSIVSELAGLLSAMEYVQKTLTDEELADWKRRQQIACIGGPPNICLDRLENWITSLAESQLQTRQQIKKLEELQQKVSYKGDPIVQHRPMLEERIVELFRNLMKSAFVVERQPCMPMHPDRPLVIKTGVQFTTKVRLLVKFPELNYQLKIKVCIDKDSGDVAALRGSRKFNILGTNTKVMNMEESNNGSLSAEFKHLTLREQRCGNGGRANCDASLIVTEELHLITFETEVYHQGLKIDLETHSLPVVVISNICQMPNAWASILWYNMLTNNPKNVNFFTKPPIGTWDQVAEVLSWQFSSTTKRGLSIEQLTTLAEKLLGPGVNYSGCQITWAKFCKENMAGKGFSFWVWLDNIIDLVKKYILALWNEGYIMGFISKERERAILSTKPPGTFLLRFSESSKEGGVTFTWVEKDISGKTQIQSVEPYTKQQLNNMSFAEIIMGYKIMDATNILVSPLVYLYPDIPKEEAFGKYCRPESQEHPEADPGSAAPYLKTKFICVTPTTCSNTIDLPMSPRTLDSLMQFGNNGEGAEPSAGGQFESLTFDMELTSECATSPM

outcome, inactive:
C[C@H]1CCCCO[C@H](CN(C)Cc2ccccc2)[C@@H](C)CN([C@@H](C)CO)C(=O)c2cc(NS(C)(=O)=O)ccc2O1
COC(=O)C1=C[C@H](O[C@@H]2O[C@H](CO)[C@@H](O)[C@H](O)[C@H]2O)C[C@H]2[C@]3(C)C[C@@H](c4ccoc4)OC(=O)[C@H]3CC[C@@]12C
C[C@@H]1CN([C@H](C)CO)C(=O)CCCn2nncc2CO[C@@H]1CN(C)C
CNC[C@@H]1Oc2ccc(NC(=O)CCC(F)(F)F)cc2C(=O)N([C@@H](C)CO)C[C@@H]1C
C[C@@H]1CC[C@]2(C(=O)O)CC[C@]3(C)C(=CCC4[C@@]5(C)CC[C@H](O)[C@](C)(C(=O)O)C5CC[C@]43C)C2[C@]1(C)O (some centres not stated)
C[C@@H]1CN([C@@H](C)CO)C(=O)c2cc(N(C)C)ccc2O[C@@H](C)CCCCO[C@H]1CN(C)C(=O)CCCN(C)C
O=C(CCc1nc(-c2ccccc2Cl)no1)Nc1ccc(Cl)c(Cl)c1
Cc1noc(C)c1NC(=O)N(C)C[C@@H]1OCCCC[C@@H](C)Oc2ccc(NC(=O)C3CCCCC3)cc2C(=O)N([C@H](C)CO)C[C@@H]1C
CC(C)(C)c1ccc(OCC(=O)Nc2cccc(NC(=O)c3ccccc3)c2)cc1
C[C@@H]1CCCCO[C@H](CN(C)C(=O)CCC(F)(F)F)[C@H](C)CN([C@H](C)CO)C(=O)c2cc(NS(C)(=O)=O)ccc2O1
CC(=O)OC[C@H]1O[C@@H](Oc2c(-c3ccc(O)c(O)c3)oc3cc(O)cc(O)c3c2=O)[C@H](O)[C@@H](O)[C@@H]1O
CC(C)NC(=O)Nc1ccc2c(c1)C(=O)N([C@H](C)CO)C[C@H](C)[C@@H](CN(C)C(=O)CCCN(C)C)OCCCC[C@@H](C)O2
C[C@@H]1CCCCO[C@@H](CN(C)Cc2ccccc2)[C@H](C)CN([C@H](C)CO)C(=O)c2cc(NS(=O)(=O)c3cccs3)ccc2O1
O=C(c1cc2ccccc2oc1=O)N(Cc1ccc(F)cc1)Cc1ccco1
COC(=O)c1c(NC(=O)c2cc(-c3ccccn3)nc3ccc(Br)cc23)sc(C(=O)N(C)C)c1C
C[C@@H]1CN([C@H](C)CO)C(=O)CCCn2cc(nn2)CO[C@H]1CN(C)S(=O)(=O)c1ccc(Oc2ccccc2)nc1
Cc1ccc(Cn2c(NCc3nc4ccccc4n3C)nc3ccccc32)cc1
C[C@@H]1CN([C@@H](C)CO)C(=O)c2cc(NC(=O)Nc3cccc4ccccc34)ccc2O[C@@H]1CN(C)C(=O)NC1CCCCC1
CC(=O)c1c(C)n(CC(=O)O)c2ccccc12
Cc1ccc(S(=O)(=O)N(C)C[C@H]2Oc3ccc(NC(=O)CCC(F)(F)F)cc3C(=O)N([C@@H](C)CO)C[C@H]2C)cc1
COCCCNC(=O)C(=O)c1cn(C)c2ccccc12
Cc1noc(C)c1NC(=O)Nc1ccc2c(c1)CC(=O)N([C@H](C)CO)C[C@@H](C)[C@H](CN(C)S(=O)(=O)c1cccs1)O2
C[C@H]1CN([C@@H](C)CO)C(=O)c2cc(NC(=O)Nc3ccccc3)ccc2O[C@@H]1CN(C)C(=O)Nc1ccccc1
CC1(C)CC[C@@]2(C(=O)O)C(C1)C1=CCC3[C@@]4(C)CC[C@H](O)C(C)(C)C4CC[C@@]3(C)[C@]1(C)C[C@H]2O (some centres not stated)
COc1ccc(S(=O)(=O)Nc2ccc3c(c2)C(=O)N([C@H](C)CO)C[C@@H](C)[C@@H](CN(C)Cc2ccccc2)O3)cc1
Cc1ccc(-c2cc(C(F)(F)F)n3nc(C(=O)NCCN4CCOCC4)c(Cl)c3n2)cc1
Oc1ccc(-c2c(-c3ccccc3)nn3c(C(F)(F)F)cc(C(F)(F)F)nc23)cc1
COc1ccc(S(=O)(=O)Nc2ccc3c(c2)C(=O)N([C@H](C)CO)C[C@H](C)[C@@H](CN(C)S(C)(=O)=O)OCCCC[C@@H](C)O3)cc1
C[C@H]1CN([C@@H](C)CO)C(=O)c2cc(N(C)C)ccc2O[C@@H]1CN(C)Cc1ccccc1
CC(C)NC(=O)Nc1ccc2c(c1)C(=O)N([C@H](C)CO)C[C@H](C)[C@H](CN(C)Cc1ccc(C(=O)O)cc1)OCCCC[C@@H](C)O2
C[C@@H]1CN([C@H](C)CO)C(=O)c2cccc(NS(=O)(=O)c3cn(C)cn3)c2O[C@@H]1CN(C)Cc1ccc(C(F)(F)F)cc1
OC(COc1ccc2ccccc2c1)Cn1cncn1 (configuration not stated)
CCc1cc2c(=O)n(-c3ccccc3)c(SCC(=O)O)nc2s1
C=C1CCC(C)C(C)(CCC2=CC(OC)OC2=O)C/C=C\C=C\1C(=O)O (configuration not stated)
C[C@@H]1CN([C@H](C)CO)C(=O)c2cc(NC(=O)Nc3ccccc3)ccc2O[C@@H]1CN(C)Cc1ccc(Cl)c(Cl)c1
Cc1cccc(-n2c(SCC(N)=O)nnc2-c2ccncc2)c1C
CCOC(=O)c1sc(NC(=S)Nc2ccc3c(c2)OCCO3)c(C(=O)OCC)c1C
COCCCNC(=O)[C@@]1(Cc2ccccc2)COC(c2ccc(OCCCO)cc2)=N1
C[C@@H]1CN([C@H](C)CO)C(=O)c2cc(NS(=O)(=O)c3ccccc3)ccc2O[C@@H](C)CCCCO[C@@H]1CN(C)C(=O)CCC(F)(F)F
C[C@@H]1CN([C@@H](C)CO)C(=O)c2cc(NS(C)(=O)=O)ccc2O[C@@H]1CN(C)C
O=[N+]([O-])c1ccccc1/C=C/CN1CCC(O)CC1
Cc1sc2nc(SCC(=O)Nc3ccccc3C(F)(F)F)nc(N)c2c1C

From PubChem BioAssay AID624138 (Broad Institute, 2012)
